Assay results reported in PubChem BioAssay AID1159580 (chemical genetic matrix, 2015).
Hit rate of the full screen: of about 5,500 compounds, about 2,000 (36%) were called active. Inconclusive results (about 18%) are left out. Cut-off read from the data, not from the text of the source: active = normalized growth mostly below about 0.91 (no sharp cut-off); inconclusive = no clear call, values can overlap the other calls; inactive = mostly above about 0.92. This is one part of the list.

Assay: chemical genetic growth profiling, strain panel (AID 1159580);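 note: tested at 20 µM; growth read once vehicle control cultures reached saturation at 30 °C; 1 = growth at the plate median or of vehicle wells; lower values mean less growth of the strain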
Conditions: growth OD

Measured: normalized growth

COP(=S)(OC)SCn1nnc2ccccc2c1=O
inactive: S. cerevisiae deletion strains, locus YJR075W, strain HOC1, active compounds read low 0.975 | S. cerevisiae deletion strains, locus YKL068W, active compounds read low 0.995 | S. cerevisiae deletion strains, locus YKL085W, strain MDH1 (second series), active compounds read low 0.985 | S. cerevisiae deletion strains, locus YKL085W, strain MDH1, active compounds read low 0.985 | S. cerevisiae deletion strains, locus YKL160W, strain elf1, active compounds read low 0.989 | S. cerevisiae deletion strains, locus YKL190W, strain CNB1, active compounds read low 0.976 | S. cerevisiae deletion strains, locus YKR001C, strain vps1, active compounds read low 0.969 | S. cerevisiae deletion strains, locus YKR026C, strain gcn3, active compounds read low 1.01 | S. cerevisiae deletion strains, locus YKR091W, strain srl3, active compounds read low 1.01 | S. cerevisiae deletion strains, locus YLL001W, strain dnm1, active compounds read low 1.01 | S. cerevisiae deletion strains, locus YLL026W, active compounds read low 0.999 | S. cerevisiae deletion strains, locus YLL041C, strain sdh2, active compounds read low 1 | S. cerevisiae deletion strains, locus YLR027C, strain aat2, active compounds read low 0.996 | S. cerevisiae deletion strains, locus YLR039C, strain RIC1, active compounds read low 0.974 | S. cerevisiae deletion strains, locus YLR058C, strain SHM2, active compounds read low 0.971 | S. cerevisiae deletion strains, locus YLR102C, strain apc9, active compounds read low 0.98 | S. cerevisiae deletion strains, locus YLR113W, strain HOG1, active compounds read low 1.01 | S. cerevisiae deletion strains, locus YLR221C, strain rsa3, active compounds read low 0.971 | S. cerevisiae deletion strains, locus YLR258W, strain gsy2, active compounds read low 1 | S. cerevisiae deletion strains, locus YLR262C, strain YPT6 (second series), active compounds read low 0.96 | S. cerevisiae deletion strains, locus YLR262C, strain YPT6, active compounds read low 0.941 | S. cerevisiae deletion strains, locus YLR268W, strain sec22, active compounds read low 0.963 | S. cerevisiae deletion strains, locus YLR320W, strain mms22, active compounds read low 1 | S. cerevisiae deletion strains, locus YLR330W, strain CHS5, active compounds read low 0.981 | S. cerevisiae deletion strains, locus YLR342W, strain FKS1 (second series), active compounds read low 0.921 | S. cerevisiae deletion strains, locus YLR342W, strain FKS1, active compounds read low 0.986 | S. cerevisiae deletion strains, locus YLR357W, strain rsc2, active compounds read low 0.885 | S. cerevisiae deletion strains, locus YLR370C, strain arc18, active compounds read low 1.02 | S. cerevisiae deletion strains, locus YLR371W, strain rom2, active compounds read low 0.98 | S. cerevisiae deletion strains, locus YLR384C, strain iki3, active compounds read low 0.993 | S. cerevisiae deletion strains, locus YLR418C, strain cdc73, active compounds read low 0.985 | S. cerevisiae deletion strains, locus YML016C, strain PPZ1, active compounds read low 0.981 | S. cerevisiae deletion strains, locus YML032C, strain rad52, active compounds read low 0.977 | S. cerevisiae deletion strains, locus YML120C, strain ndi1, active compounds read low 1.01 | S. cerevisiae deletion strains, locus YML124C, strain tub3, active compounds read low 0.999 | S. cerevisiae deletion strains, locus YMR058W, strain fet3, active compounds read low 0.974 | S. cerevisiae deletion strains, locus YMR078C, strain ctf18, active compounds read low 0.981 | S. cerevisiae deletion strains, locus YMR125W, strain sto1, active compounds read low 1.01 | S. cerevisiae deletion strains, locus YMR129W, active compounds read low 1.01 | S. cerevisiae deletion strains, locus YMR205C, strain PFK2, active compounds read low 1.03 | S. cerevisiae deletion strains, locus YMR223W, strain ubp8, active compounds read low 0.962 | S. cerevisiae deletion strains, locus YMR231W, strain pep5, active compounds read low 0.969 | S. cerevisiae deletion strains, locus YMR263W, strain SAP30, active compounds read low 0.95 | S. cerevisiae deletion strains, locus YMR307W, strain GAS1, active compounds read low 0.993 | S. cerevisiae deletion strains, locus YNL067W, strain RPL9B, active compounds read low 0.941 | S. cerevisiae deletion strains, locus YNL071W, strain lat1, active compounds read low 0.98 | S. cerevisiae deletion strains, locus YNL128W, strain TEP1, active compounds read low 0.954 | S. cerevisiae deletion strains, locus YNL153C, strain GIM3, active compounds read low 0.974 | S. cerevisiae deletion strains, locus YNL183C, strain NPR1, active compounds read low 0.891 | S. cerevisiae deletion strains, locus YNL209W, strain ssb2, active compounds read low 1.01 | S. cerevisiae deletion strains, locus YNL233W, strain BNI4, active compounds read low 0.975 | S. cerevisiae deletion strains, locus YNL248C, strain rpa49, active compounds read low 0.951 | S. cerevisiae deletion strains, locus YNL250W, strain rad50, active compounds read low 0.978 | S. cerevisiae deletion strains, locus YNL271C, strain bni1, active compounds read low 0.977 | S. cerevisiae deletion strains, locus YNL298W, strain CLA4, active compounds read low 0.959 | S. cerevisiae deletion strains, locus YNL307C, strain MCK1, active compounds read low 0.995 | S. cerevisiae deletion strains, locus YNL322C, strain KRE1 (second series), active compounds read low 1 | S. cerevisiae deletion strains, locus YNL322C, strain KRE1, active compounds read low 0.979 | S. cerevisiae deletion strains, locus YNR049C, strain mso1, active compounds read low 1.01 | S. cerevisiae deletion strains, locus YNR052C, strain pop2, active compounds read low 0.99 | S. cerevisiae deletion strains, locus YOL006C, strain TOP1, active compounds read low 0.829 | S. cerevisiae deletion strains, locus YOL012C, strain htz1 1.5 | S. cerevisiae deletion strains, locus YOL147C, strain pex11, active compounds read low 0.99 | S. cerevisiae deletion strains, locus YOR001W, strain rrp6, active compounds read low 0.973 | S. cerevisiae deletion strains, locus YOR061W, strain CKA2, active compounds read low 0.955 | S. cerevisiae deletion strains, locus YOR069W, strain VPS5, active compounds read low 0.992 | S. cerevisiae deletion strains, locus YOR070C, strain gyp1, active compounds read low 0.986 | S. cerevisiae deletion strains, locus YOR080W, strain dia2, active compounds read low 0.998 | S. cerevisiae deletion strains, locus YOR083W, strain WHI5, active compounds read low 0.976 | S. cerevisiae deletion strains, locus YOR106W, strain vam3, active compounds read low 0.918 | S. cerevisiae deletion strains, locus YOR136W, strain idh2, active compounds read low 1.01 | S. cerevisiae deletion strains, locus YOR144C, strain elg1, active compounds read low 0.988 | S. cerevisiae deletion strains, locus YOR184W, strain ser1, active compounds read low 0.951 | S. cerevisiae deletion strains, locus YOR231W, strain MKK1, active compounds read low 0.985 | S. cerevisiae deletion strains, locus YOR265W, strain rbl2, active compounds read low 1 | S. cerevisiae deletion strains, locus YOR270C, strain vph1, active compounds read low 0.858 | S. cerevisiae deletion strains, locus YOR290C, strain snf2, active compounds read low 0.976 | S. cerevisiae deletion strains, locus YOR316C, strain cot1, active compounds read low 0.971 | S. cerevisiae deletion strains, locus YPL051W, strain arl3, active compounds read low 0.973 | S. cerevisiae deletion strains, locus YPL055C, strain LGE1, active compounds read low 0.951 | S. cerevisiae deletion strains, locus YPL078C, strain atp4, active compounds read low 0.992 | S. cerevisiae deletion strains, locus YPL106C, strain sse1, active compounds read low 1.02 | S. cerevisiae deletion strains, locus YPL240C, strain hsp82, active compounds read low 1.01 | S. cerevisiae deletion strains, locus YPL241C, strain CIN2, active compounds read low 0.978 | S. cerevisiae deletion strains, locus YPL256C, strain CLN2, active compounds read low 1 | S. cerevisiae deletion strains, locus YPR119W, strain clb2, active compounds read low 0.994 | S. cerevisiae deletion strains, locus YPR141C, strain kar3, active compounds read low 0.969 | S. cerevisiae deletion strains, locus YPR163C, strain tif3, active compounds read low 0.99 | S. cerevisiae deletion strains, locus YPR167C, strain met16, active compounds read low 0.981 | S. cerevisiae deletion strains, strain wtn01, active compounds read low 0.981 | S. cerevisiae strains, strain wild type, active compounds read low 0.977
active: S. cerevisiae deletion strains, locus YKL009W, strain mrt4, active compounds read low 0.866
